Laboratory results published in the supplement of paper PMC9588786.
“And” between values parts separate entries of the source, which are not always exact repeats. Identical values can stand only once. ± gives the standard deviation of the averaged measurements.

The compounds below were run on HT-1080 (assay: relative cell viability with RSL3 co-treatment (fraction of control); higher = stronger protection from RSL3-induced ferroptosis (higher viability)). Conditions: 10 µM.
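Also: viability read as CCK-8 absorbance at 450 nm in cells co-exposed to the GPX4 inhibitor RSL3, relative to a 0.01% DMSO vehicle control.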

Structure (SMILES) | relative cell viability
Cc1c(NC(=O)OC[C@@H]2COCCN2)cn2ncnc(Nc3ccc4c(cnn4Cc4cccc(F)c4)c3)c12 | 0.793 ± 0.023
Nc1nc(N)c2nc(-c3cccc(O)c3)c(-c3cccc(O)c3)nc2n1 | 0.72 ± 0.03
O=C(NCc1cccc(O)c1)Nc1nc(-c2ccncc2)cs1 | 0.77 ± 0.05
CCCCOc1c(C(=O)c2c(F)cc(C)cc2F)c[nH]c2nncc1-2 | 0.903 ± 0.24
Cc1[nH]c(/C=C2\C(=O)Nc3ccc(S(=O)(=O)N(C)c4cccc(Cl)c4)cc32)c(C)c1C(=O)N1CCN(C)CC1 | 0.547 ± 0.075
Cn1c(Nc2ccc(C(F)(F)F)cc2)nc2cc(Oc3ccnc(-c4ncc(C(F)(F)F)[nH]4)c3)ccc21 | 0.593 ± 0.091
Cc1cnc(-c2cnc(NCCNc3ccc(C#N)cn3)nc2-c2ccc(Cl)cc2Cl)[nH]1 | 0.55 and 0.457
O=C(Cc1ccc(-c2ccc(OCCN3CCOCC3)cc2)cn1)NCc1ccccc1 | 0.627 ± 0.16
C=CC(=O)Nc1cccc(Nc2nc(Nc3ccc(Oc4ccnc(C(=O)NC)c4)cc3)ncc2F)c1 | 0.6 ± 0.056
C=CC(=O)Nc1cccc(Sc2nc(Nc3ccc(N4CCN(C)CC4)cc3)ncc2Cl)c1 | 0.423 ± 0.035
O=C1c2ccc(Nc3ccc(F)cc3F)cc2CCc2ccc(OC[C@H](O)CO)cc21 [Skepinone-L] | 0.513 ± 0.12
CC(C)(C)Cn1c(N)nc2ccc(-c3[nH]c(C(C)(C)C)nc3-c3ccc(F)cc3)nc21 | 0.71 ± 0.017
COc1ccc(COc2cc3oc(=O)c4cc(C(C)O)ccc4c3cc2OC)cc1 (stereo not given) [Palomid 529 (P529)] | 0.537 ± 0.2
COc1ccc2c(Oc3ccc(NC(=O)c4c(C)n(CC(C)(C)O)n(-c5ccccc5)c4=O)nc3)ccnc2c1 | 0.76 ± 0.052
Oc1ccc(Nc2nc(-c3ccc(Cl)cc3)cs2)cc1 | 0.66 ± 0.095
O=S(=O)(NCCNC/C=C/c1ccc(Br)cc1)c1cccc2cnccc12 | 0.577 ± 0.045
CN1CCC(COc2cnc(-c3cccc(Cn4nc(-c5cccc(C#N)c5)ccc4=O)c3)nc2)CC1 | 0.633 ± 0.067
Cc1cc(Nc2nc(N[C@@H](C)c3ccc(F)cc3)c(C#N)cc2F)n[nH]1 | 0.29 ± 0.017
CN1CCN(CCOc2cc(OC3CCOCC3)c3c(Nc4c(Cl)ccc5c4OCO5)ncnc3c2)CC1 [Saracatinib (AZD0530)] | 0.727 ± 0.16
CCOc1cc(C(=O)N2CCC(N3CCN(C)CC3)CC2)ccc1Nc1ncc2c(n1)N(C1CCCC1)c1ccccc1C(=O)N2C | 0.457 ± 0.031
O=C(/C=C/c1ccc(O)c(O)c1)c1ccc(O)cc1O [Butein] | 0.74 ± 0.075
COc1cc2nccc(Oc3ccc(NC(=O)NC4CC4)c(Cl)c3)c2cc1C(N)=O [Lenvatinib (E7080)] | 0.56 ± 0.12
O=C(Nc1c[nH]nc1-c1nc2ccc(CN3CCOCC3)cc2[nH]1)NC1CC1 | 0.35 ± 0.14
Cc1cc(CS(=O)(=O)c2ccccc2)cc(OCc2ccc(CN3CCC[C@@H]3CO)cc2)c1 | 0.723 ± 0.12
CCN(CC)CCCCNc1ncc2cc(-c3cc(OC)cc(OC)c3)c(NC(=O)NC(C)(C)C)nc2n1 | 0.633 ± 0.14
